Measurements taken from the supplement of paper PMC6555819.

What was measured:
Assay in all cases: PBM binding z-score (relative to random genomic background probes); higher = stronger binding; sequences stand for … in GC…GCGATTGACAGCGTAGAATGAAGG
[1] = system: PPARg:RXRa DBDmut IVT, anti-RXR (DBD mutation: RXRa K156A/R161A, NR concentration 270 nM, RXRa partner concentration 90 nM)
Method in brief: (§1)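 Binding buffer was PBS pH 7.4 with 2% milk, 0.02% Triton X-100, 1 mM DTT, 0.2 mg/mL BSA and 0.4 mg/ml salmon testes DNA. In it, ligand-free nuclear receptor dimers were incubated 1 h on custom Agilent 4×180K protein-binding microarrays carrying double-stranded probes. Antibodies against each partner (one per run) detected binding, and z-scores were calculated against random background probes after regression normalization of scanned fluorescence.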

[2] = system: PPARg:RXRa IVT, anti-PPARg (NR concentration 270 nM, RXRa partner concentration 90 nM)
Method in brief: as §1

[3] = system: PPARg DBDmut:RXRa IVT, anti-PPARg (DBD mutation: PPARg1 K132A/R137A, NR concentration 270 nM, RXRa partner concentration 90 nM)
Method in brief: as §1

[4] = system: PPARg DBDmut IVT, anti-PPARg (DBD mutation: PPARg1 K132A/R137A, NR concentration 270 nM)
Method in brief: as §1

[5] = system: PPARg homodimer (NR concentration 180 nM)
Method in brief: as §1

[6] = system: PXR:RXRa (NR concentration 270 nM, RXRa partner concentration 90 nM)
Method in brief: as §1

[7] = system: PXR homodimer (NR concentration 270 nM)
Method in brief: as §1

[8] = system: RARa:RXR (NR concentration 270 nM, RXRa partner concentration 90 nM)
Method in brief: as §1

[9] = system: RARa homodimer (NR concentration 270 nM)
Method in brief: as §1

[10] = system: RARb:RXRa (NR concentration 270 nM, RXRa partner concentration 90 nM)
Method in brief: as §1

| Sequence | PBM binding z-score [1] | PBM binding z-score [2] | PBM binding z-score [3] | PBM binding z-score [4] | PBM binding z-score [5] | PBM binding z-score [6] | PBM binding z-score [7] | PBM binding z-score [8] | PBM binding z-score [9] | PBM binding z-score [10] |
| --- | --- | --- | --- | --- | --- | --- | --- | --- | --- | --- |
| GCTTGTAGATCAAGGTTTAGAAAGACTAAGCTAA | 1.06 | 0.361 | -0.41 | 0.0012 | -0.0341 | -0.479 | -0.437 | -0.166 | 0.111 | -0.486 |
| AGAATGAGGTTATACGTAGATCAGCGAAGAAAGT | 3.8 | 2.33 | 0.885 | 1.06 | 1.02 | 0.953 | 0.44 | 1.55 | -0.289 | 1.23 |
| ACTAGCAGGCCAAGTATGGGTCACTCAAACAAAG | 1.16 | 1.82 | -0.278 | -0.249 | 0.52 | 0.911 | -0.49 | 1.85 | -0.747 | 1.58 |
| TCATATAGGTAAACAGGTGAAAGCCCGTAAGTTA | 4.79 | 4.53 | 1.26 | 0.658 | 0.824 | 0.744 | 0.0524 | 1.07 | 1.58 | 0.738 |
| TCTCGGAGGAGACGAAGGTCAGAGCTTTCCAGAG | 0.916 | -0.157 | -0.48 | -1.43 | 0.692 | 1.01 | -0.222 | 1.5 | -0.817 | 2.37 |
| GGAAGGAGGGCAAGTTGATAGCAGAGTTTGATGG | 3.75 | 3.16 | 0.411 | 0.837 | 2.03 | 1.44 | 2.2 | 0.685 | 1.5 | 2.54 |
| TAGCCTAGGTCATTGGGCCAGTAGAGTACGCATC | 2.83 | 3.89 | -0.36 | -0.247 | 0.811 | 1.57 | -0.0607 | 2.13 | -0.3 | 3.54 |
| CCTTACGGGTGACTCCAGGTTATAGCATCGGAGT | 1.25 | 1.42 | -0.537 | -0.755 | 0.285 | 1.01 | 0.0547 | 1.22 | -0.139 | 0.499 |
| TAGCCTAGGTCATTCGGGGGCCAGTATAGAAAGC | 2.62 | 4.33 | 2.22 | 5 | 1.93 | 3.84 | 0.257 | 3.92 | 0.944 | 3.99 |
| TCTTGTAGATCAAAGGTTGAGAAAGCCGAAGCCT | 2.32 | 2.51 | 0.407 | -0.0322 | -0.0761 | 0.618 | -0.464 | 1.05 | -0.393 | 0.592 |
| CAACCAAGGTGAACAAGGTCGTTGATTACTATTC | 2.56 | 3.05 | 0.422 | 0.588 | 0.973 | 2.8 | 1.68 | 2.42 | 0.281 | 2.29 |
| GCAGACAGGCGAAACGCAGGTAACTCAGGGTGGC | -0.782 | -0.814 | -1.19 | -1.5 | -0.436 | -0.82 | -0.795 | -0.316 | -1.37 | -0.55 |
| CCGAGTGGGGCATAAGGTTACCATAAGCCAGCCC | 2.28 | 2.81 | -1.47 | -1.33 | 0.587 | 0.569 | -0.243 | 1.27 | -0.802 | 1.35 |
| CCTACGGGGCCATCAGGTCATTGATATCAACGTT | 1.08 | 2.4 | -0.644 | -0.657 | 1.9 | 2.18 | 0.639 | 2.97 | 0.686 | 2.86 |
| TCATATAGGTAAGACAGGTGAAAGTCGGCATCTA | 3.27 | 2.39 | 0.585 | 1.03 | 0.477 | 0.625 | 0.645 | 0.925 | 1.31 | 0.61 |
| CAAACTGGGTCACGAAAGGTCAAAGTCGAATGAC | 8.29 | 8.88 | 2.86 | 1.62 | 5.34 | 7.09 | 2.6 | 7.48 | 2.73 | 5.56 |
| CCTGCTACGTCATGGTCAGCTAATCTACAGTATG | 0.0597 | -0.592 | 0.222 | -0.835 | -0.235 | -0.16 | -0.428 | -0.116 | -0.328 | 0.259 |
| TCTCGGAGGACACGAAAGGTAAGAGCTCGACATC | 1.28 | -0.239 | -1.14 | -1.23 | -0.641 | -0.211 | -0.673 | -0.135 | -0.792 | 1.59 |
| GGAACGAGGGCTAGTTGATAGCAGAGTTTGATGG | 0.122 | -0.508 | -0.313 | -0.827 | -0.214 | -0.534 | -0.283 | -0.627 | -0.525 | -0.19 |

| Sequence | PBM binding z-score [1] | PBM binding z-score [2] | PBM binding z-score [3] | PBM binding z-score [4] | PBM binding z-score [5] | PBM binding z-score [6] | PBM binding z-score [7] | PBM binding z-score [8] | PBM binding z-score [9] | PBM binding z-score [10] |
| --- | --- | --- | --- | --- | --- | --- | --- | --- | --- | --- |
| CAAACTAGATCAAGGTCAAAGTCGGTTTGTGCCA | 3.37 | 3.93 | 1.86 | -0.496 | 1.73 | 4.01 | 1.98 | 3.96 | 0.755 | 3.92 |
| TCTACTAGTTGAAGGGCAACCGACGAGTCCGTTT | 1.69 | 0.294 | 0.093 | -0.701 | 0.312 | 0.458 | 0.108 | 0.275 | -0.569 | 1.27 |
| GCGCCTGGGGCATCAGCAGGTTACCATAACTTAA | -0.452 | -0.359 | -1.03 | -1.67 | -0.0775 | 0.0887 | -0.879 | 0.514 | -1.02 | 0.937 |
| ATATGTAGGTTTAGGGTCATTCAGGTTGGTTCGC | 2.89 | 3.81 | 1.35 | 1.25 | 2.95 | 5.07 | 4.08 | 4.48 | 2.17 | 2.79 |
| ATCGAAAGGTCGTGAGGTGAGCATACAGAAAGGC | 0.297 | 2.79 | 1.33 | 0.333 | 0.137 | 2.77 | 0.261 | 3.85 | 0.316 | 3.89 |
| ATATGTATGTTATCGGGTCATTCAGTTTGCGCAT | 4.28 | 4.3 | 1.17 | 1.83 | 1.39 | 3.37 | 6.74 | 2.59 | 1.05 | 1.98 |
| CCTACTGGGCCATTCAGAGATCATTGATCATATG | 4.48 | 3.51 | 0.0285 | 0.282 | -0.3 | -0.546 | -0.622 | -0.523 | 0.13 | 0.0331 |
| CGATCTAGGTCAAGGACAGTGAATCTCCGCACGC | 7.91 | 8.16 | 4.56 | 2.13 | 2.28 | 0.815 | 0.057 | 2.01 | 0.269 | 3.87 |
| CCTGCTAGGTCATGGTCAGCAAATCTACAGTATG | 4.25 | 3.63 | 0.173 | -0.183 | 1.03 | 1.15 | -0.302 | 2.22 | 0.017 | 3.7 |
| TCTCGGAGGACATGAAAGGTCAGAGCTCGACATC | 2.04 | 1.1 | -0.0886 | -0.561 | 2.54 | 3.59 | 0.0503 | 3.72 | 0.458 | 3.99 |
| CGTCCAAGGTCAGAGAGGGCAGTGAATGCCGAGT | 2.19 | 2.6 | -0.519 | -0.66 | 1.84 | 3.91 | 6.38 | 3.14 | 0.679 | 4.88 |
| CAAATTAGGTCAAGAGGTCAAAGTCCGCTTCCCG | 8.5 | 8.22 | 3.42 | 1.71 | 8.6 | 6.49 | 3.51 | 8.33 | 5.28 | 5.74 |
| CCGACTGGGGCAAGTTTACCATAACGCACAGCCA | 3.19 | 2.78 | -0.473 | -0.469 | 0.332 | -0.0221 | 0.029 | 0.0414 | 0.4 | 1.02 |
| ATCGAAAGGTCGACGAGGTGAGTCTACACCGTTT | 0.545 | 2.03 | 1.28 | 0.606 | 1.13 | 3.31 | 0.495 | 3.84 | 0.442 | 3.98 |
| GGAACGAGGGCAAAGTTTATAGCATCTGTCGACG | 4.26 | 4.43 | 0.246 | 0.345 | 0.817 | 1.91 | 0.961 | 1.74 | 0.0168 | 2.6 |
| ACTCGCAGGACAAAGGTCAGAGCTACGCCAGTGA | 0.731 | 2.9 | 0.371 | -0.29 | 1.88 | 3.6 | 0.075 | 4.72 | 0.499 | 4.29 |
| GCTTGTAGATCAAGATTAAGAAAGACTAAGCTAA | 0.366 | -0.13 | 0.0686 | 0.0924 | -0.256 | -0.671 | -0.582 | -0.252 | -0.194 | -0.426 |
| GCAGACAGGTGACACGCAGGTAACTCAGGGTGGC | 0.596 | 1.21 | -0.103 | -0.383 | -0.125 | -0.218 | -0.476 | 0.24 | -0.572 | 0.684 |
| TAGCCTAGGTCATGGGCCAGTAAACCACGCGAAC | 1.71 | 3.46 | 0.0624 | 0.0351 | 1.25 | 1.83 | -0.321 | 2.72 | -0.171 | 3.98 |
